# Inconclusive results are not listed. Calls of active or inactive are those of the source. Calls follow the shape of the dose curve; as a rule, active = well fitted cell-killing curve with a large enough effect; inconclusive = small, poorly fitted or top-dose-only effect, or effect the other way; inactive = no such curve, though single readings can be large or run the other way.
# Experiment: Quantitative High-Throughput drug screen in 47 multiple myeloma cell lines against the NCATS MIPE library collection: VP6_DJ cell viability assay (AID 1919867); also: nearly all actives have a fitted effect of over 40% in size
# Conditions: ATP luminescence, 48 h; series mostly up to 45.8 µM
# Procedure, shortened: (§1)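 500 cells/well per myeloma line exposed to pinned MIPE 4.0 compounds for 48 h at 37 °C, 5% CO2. Viability read as ATP by CellTiter-Glo luminescence, normalised to DMSO-only (100%) and media-only (0%) wells.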
# Potency is read from the fitted curve at half-maximal effect.
row,SMILES,Potency
1,CC[C@H](NC(=O)[C@H](C)NC)C(=O)N1C[C@@H](O)C[C@H]1Cc1c(-c2[nH]c3cc(F)ccc3c2C[C@H]2C[C@H](O)CN2C(=O)[C@H](CC)NC(=O)[C@H](C)NC)[nH]c2cc(F)ccc12,3.72 µM (active)
2,COc1cc(C=CC(=O)O)ccc1O,inactive
3,Cc1ccccc1-n1c(Cn2nc(-c3cccc(O)c3)c3c(N)ncnc32)nc2cccc(C)c2c1=O,1.05 µM (active)
4,Cc1[nH]c(C=C2C(=O)Nc3ccc(S(=O)(=O)N(C)c4cccc(Cl)c4)cc32)c(C)c1C(=O)N1CCN(C)CC1,13.2 µM (active)
5,N[C@@H](CC(=O)N1CCn2c(nnc2C(F)(F)F)C1)Cc1cc(F)c(F)cc1F,inactive
6,O=C(Nc1ccc(OC(F)(F)F)cc1)c1sccc1NCc1ccnc2ccccc12,16.6 µM (active)
7,COc1cccc(OC)c1-c1cc(C(=O)NC2(C(=O)O)C3CC4CC(C3)CC2C4)nn1-c1ccnc2cc(Cl)ccc12 (stereo not drawn),inactive
8,O=C(NC[C@H](O)CO)c1ccncc1Nc1ccc(I)cc1F,10.5 µM (active)
9,CCOC(=O)N1CCN([N+]([O-])=NOc2cc(ON=[N+]([O-])N3CCN(C(=O)OCC)CC3)c([N+](=O)[O-])cc2[N+](=O)[O-])CC1,6.62 µM (active)
10,COc1ccc(Cn2ccc3ccc(C(=O)NO)cc32)cc1,9.35 µM (active)
11,O=C(CO)N1CCC(c2[nH]nc(-c3ccc(Cl)cc3)c2-c2ccncn2)CC1,1.05 µM (active)

# Experiment: Quantitative High-Throughput drug screen in 47 multiple myeloma cell lines against the NCATS MIPE library collection: UTMC2_PLB cell viability assay (AID 1919868); also: nearly all actives have a fitted effect of over 55% in size
# Conditions: CellTiter-Glo ATP luminescence, 48 h; viability (% of DMSO control): at 45.8 µM (top of the series)
# Procedure, shortened: as §1
row,SMILES,Potency
1,CN(C)CC[C@H](CSc1ccccc1)Nc1ccc(S(=O)(=O)NC(=O)c2ccc(N3CCN(Cc4ccccc4-c4ccc(Cl)cc4)CC3)cc2)cc1[N+](=O)[O-],1.18 µM (active)
2,CON(C)C(=O)N1N=C(c2cc(F)ccc2F)S[C@]1(CCCN)c1ccccc1,inactive
3,CN1CCN2c3ncccc3Cc3ccccc3C2C1 (stereo not drawn),inactive
4,N#CC(c1ccnc(NCCc2cccnc2)n1)c1nc2ccccc2s1 (stereo not drawn),16.6 µM (active)
5,CN1[C@H]2CC[C@H]1CC(OC(=O)c1c[nH]c3ccccc13)C2 (stereo partly drawn),inactive
6,NC(=O)c1ccc(N(C(N)=O)c2c(F)cccc2F)nc1-c1ccc(F)cc1F,9.35 µM (active)
7,CCC[C@H](Nc1nc(-c2ccc(NC(=O)NCC)c(OC)c2)ncc1C)c1cccnc1,0.001 µM (active)
8,CCN(CC)CCCCNc1nc2cc(Cl)c(Cl)cc2nc1-c1ccc(-c2cccs2)s1,9.35 µM (active)
9,CO[C@H]1/C=C\O[C@@]2(C)Oc3c(C)c(O)c4c(O)c(c(C=NN5CCN(C6CCCC6)CC5)c(O)c4c3C2=O)NC(=O)C(C)=CC=C[C@H](C)[C@H](O)[C@@H](C)[C@@H](O)[C@@H](C)[C@H](OC(C)=O)[C@H]1C,0.059 µM (active)
10,CC1(C)[C@H]2CC[C@]3(C)[C@@H](C(=O)C=C4[C@@H]5C[C@@](C)(C(=O)O)CC[C@]5(C)CC[C@]43C)[C@@]2(C)CC[C@@H]1O,inactive
11,Cc1[nH]c(C=C2C(=O)Nc3ccc(S(=O)(=O)N(C)c4cccc(Cl)c4)cc32)c(C)c1C(=O)N1CCN(C)CC1,11.8 µM (active)
12,O=C(Nc1ccc(OC(F)(F)F)cc1)c1sccc1NCc1ccnc2ccccc12,23.5 µM (active)
13,COc1cccc(OC)c1-c1cc(C(=O)NC2(C(=O)O)C3CC4CC(C3)CC2C4)nn1-c1ccnc2cc(Cl)ccc12 (stereo not drawn),inactive
14,CCOC(=O)N1CCN([N+]([O-])=NOc2cc(ON=[N+]([O-])N3CCN(C(=O)OCC)CC3)c([N+](=O)[O-])cc2[N+](=O)[O-])CC1,8.33 µM (active)

# Experiment: Quantitative High-Throughput drug screen in 47 multiple myeloma cell lines against the NCATS MIPE library collection: PE2_PLB cell viability assay (AID 1919869); also: nearly all actives have a fitted effect of over 35% in size
# Conditions: PE2_PLB myeloma cells viability, ATP luminescence, 48 h; series mostly up to 45.8 µM
# Procedure, shortened: as §1
row,SMILES,Potency
1,CC1C(=O)OC2C(O)C34C5CC(C(C)(C)C)C36C(OC(=O)C6O)OC4(C(=O)O5)C12O (stereo not drawn),inactive
2,CN(C)CC[C@H](CSc1ccccc1)Nc1ccc(S(=O)(=O)NC(=O)c2ccc(N3CCN(Cc4ccccc4-c4ccc(Cl)cc4)CC3)cc2)cc1[N+](=O)[O-],1.48 µM (active)
3,C[C@@H]1C[C@H]2[C@@H]3CCC4=CC(=O)C=C[C@]4(C)[C@@]3(F)[C@@H](O)C[C@]2(C)[C@@]1(O)C(=O)CO,inactive
4,O=c1[nH]c(=O)n([C@H]2C[C@@H](O)[C@@H](CO)O2)cc1I,inactive
5,CON(C)C(=O)N1N=C(c2cc(F)ccc2F)S[C@]1(CCCN)c1ccccc1,inactive
6,C[C@]12C=CC(=O)C=C1CC[C@@H]1[C@@H]2[C@@H](O)C[C@@]2(C)[C@@H]1CC[C@]2(O)C(=O)CO,inactive
7,CN1CCN2c3ncccc3Cc3ccccc3C2C1 (stereo not drawn),inactive
8,N#CC(c1ccnc(NCCc2cccnc2)n1)c1nc2ccccc2s1 (stereo not drawn),5.26 µM (active)
9,CN1[C@H]2CC[C@H]1CC(OC(=O)c1c[nH]c3ccccc13)C2 (stereo partly drawn),inactive
10,CN[C@@H]1[C@@H](O)[C@@H](O[C@@H]2[C@@H](O)[C@H](O[C@H]3O[C@H](CN)[C@@H](O)[C@H](O)[C@@H]3O)[C@@H](N)C[C@@H]2NC(=O)[C@@H](O)CN)OC[C@]1(C)O,inactive
11,CN1CCN(c2ncc(-c3cc(Cl)cc(Cl)c3Cl)c(N)n2)CC1,10.5 µM (active)
12,NC(=O)c1ccc(N(C(N)=O)c2c(F)cccc2F)nc1-c1ccc(F)cc1F,16.6 µM (active)
13,CCC[C@H](Nc1nc(-c2ccc(NC(=O)NCC)c(OC)c2)ncc1C)c1cccnc1,0.001 µM (active)
14,NS(=O)(=O)c1cc(Cl)c(Cl)c(S(N)(=O)=O)c1,inactive
15,CCN(CC)CCCCNc1nc2cc(Cl)c(Cl)cc2nc1-c1ccc(-c2cccs2)s1,9.35 µM (active)
16,CO[C@H]1/C=C\O[C@@]2(C)Oc3c(C)c(O)c4c(O)c(c(C=NN5CCN(C6CCCC6)CC5)c(O)c4c3C2=O)NC(=O)C(C)=CC=C[C@H](C)[C@H](O)[C@@H](C)[C@@H](O)[C@@H](C)[C@H](OC(C)=O)[C@H]1C,0.118 µM (active)
17,CC(=O)NCCC(=O)N[C@@H](CCC(N)=O)C(=O)N[C@@H](CO)C(=O)N[C@@H](CCC(N)=O)C(=O)N[C@@H](CCC(N)=O)C(=O)N[C@H](C(=O)N[C@@H](Cc1ccccc1)C(=O)N[C@]1(C)CCCCCCC=CCCC[C@@](C)(C(=O)N[C@@H](CCC(N)=O)C(=O)N[C@@H](CC(N)=O)C(N)=O)NC(=O)[C@H](CC(C)C)NC(=O)[C@H](CC(C)C)NC(=O)[C@@H](CCCNC(=N)N)NC(=O)[C@H](Cc2c[nH]c3ccccc23)NC(=O)[C@H](CC(C)C)NC(=O)[C@H](CC(N)=O)NC1=O)[C@H](C)O,20.9 µM (active)
18,CC1(C)[C@H]2CC[C@]3(C)[C@@H](C(=O)C=C4[C@@H]5C[C@@](C)(C(=O)O)CC[C@]5(C)CC[C@]43C)[C@@]2(C)CC[C@@H]1O,inactive
19,Cc1ccccc1-n1c(Cn2nc(-c3cccc(O)c3)c3c(N)ncnc32)nc2cccc(C)c2c1=O,2.35 µM (active)
20,Cc1ccc2c(=O)c3cccc(CC(=O)O)c3oc2c1C,20.9 µM (active)
21,Cc1[nH]c(C=C2C(=O)Nc3ccc(S(=O)(=O)N(C)c4cccc(Cl)c4)cc32)c(C)c1C(=O)N1CCN(C)CC1,16.6 µM (active)
22,N[C@@H](CC(=O)N1CCn2c(nnc2C(F)(F)F)C1)Cc1cc(F)c(F)cc1F,3.72 µM (active)
23,O=C(Nc1ccc(OC(F)(F)F)cc1)c1sccc1NCc1ccnc2ccccc12,20.9 µM (active)
24,COc1ccnc(CS(=O)c2nc3ccc(OC(F)F)cc3[nH]2)c1OC (stereo not drawn),inactive
25,COc1cccc(OC)c1-c1cc(C(=O)NC2(C(=O)O)C3CC4CC(C3)CC2C4)nn1-c1ccnc2cc(Cl)ccc12 (stereo not drawn),inactive
26,O=C(NC[C@H](O)CO)c1ccncc1Nc1ccc(I)cc1F,5.26 µM (active)
27,CCOC(=O)N1CCN([N+]([O-])=NOc2cc(ON=[N+]([O-])N3CCN(C(=O)OCC)CC3)c([N+](=O)[O-])cc2[N+](=O)[O-])CC1,2.96 µM (active)
28,CC1(COc2ccc3c(c2)ncn3-c2ccc3cccc(N4CCC(N)CC4)c3n2)COC1,0.0148 µM (active)

# From PubChem BioAssay (NCATS)
